According to PubChem BioAssay AID2590 (National Center for Advancing Translational Sciences (NCATS), 2010):
Where “and” joins values, the source holds several entries; their conditions need not be identical. Identical values can stand only once. Inconclusive results are not listed. Calls of active or inactive are those of the source. The call rests on the fitted dose curve; in most records, active means well fitted curve in the direction sought with a large enough effect; inconclusive means small, poorly fitted or top-dose-only effect, or another doubt; inactive means no such curve, though single readings can be large or run the other way.

target: Lysosomal acid glucosylceramidase (Homo sapiens) (UniProt P04062); assay: qHTS Assay for Inhibitors and Activators of N370S glucocerebrosidase as a Potential Chaperone Treatment of Gaucher Disease: Primary Screen Confirmation; conditions: N370S glucocerebrosidase enzyme activity, fluorogenic substrate; series mostly up to 54 µM
Source text: NIH Chemical Genomics Center [NCGC]
NIH Molecular Libraries Probe Production Centers Network [MLPCN]
Assay Submitter (PI): Wei Zheng
Glucocerebrosidase (GC) catalyzes the hydrolysis of beta-glucocerebroside to glucose and ceramide in lysosomes. Mutations in the glucocerebrosidase gene result in Gaucher disease, an autosomal recessive lysosomal storage disorder. Many of the mutations encountered in patients with Gaucher disease are missense alterations that may cause misfolding, decreased stability and/or mistrafficking of this lysosomal protein. […] These inhibitors include iminosugar analogs and three non-iminosugar inhibitors identified from a previous HTS of 62,000 compounds with the wild type recombinant enzyme. However, the enhancement of enzyme activity by the chaperone action of an enzyme inhibitor must be balanced against the direct inhibition of the enzyme. An enzyme activator could also function as a chaperone by binding to the enzyme and helping to correct its misfolding and mistrafficking. While activators for GC have not yet been identified, they may have better therapeutic potential than inhibitors. Therefore the discovery and development of chemical activators may provide a new strategy for the chaperone therapy.
We have optimized a new assay using N370S mutant GC derived from the spleen of a Gaucher patient. […] In addition, the MLPCN compound library has expanded, which increases the chance of finding new and better probes.
NCGC Assay Protocol Summary:
This is a fluorogenic enzyme assay with 4-methylumbelliferyl-beta-D-glucopyranoside as the substrate and N370S glucocerebrosidase from human spleen homogenate as the enzyme preparation. Upon the hydrolysis of this fluorogenic substrate, the resulting product, […] which can be detected by a standard fluorescence plate reader. Data were normalized to the controls for basal activity (without enzyme) and 100% activity (with enzyme). The AC50 values were determined from concentration-response data modeled with the standard Hill equation.
Assay buffer: 50 mM citric acid (titrated with potassium phosphate to pH 5.0), 100 mM potassium chloride, 10 mM sodium chloride, 1 mM magnesium chloride, 0.01% Tween-20.
1536-well assay protocol:
(1) Add 2 ul/well of spleen homogenate (27 ug final)
(2) Add 23 nL compounds in DMSO solution. The final titration was 0.5 nM to 58 uM.
(3) Add 2 ul of substrate (1 mM final)
(4) Incubate at 37C for 40 min.
(5) Add 2 ul stop solution (1M NaOH and 1M Glycine mixture, pH 10)
(6) Detect the assay plate in a ViewLux plate reader (PerkinElmer) with Ex=365 nm and Em=440nm.
Keywords: Glucocerebrosidase, beta-glucosidase, Gaucher Disease, pharmacological chaperone, chaperone therapy, high throughput screening, glucocerebrosidase inhibitor, MLSMR, MLSCN, NIH Roadmap, qHTS and NCGC
Potency means the concentration at half of the fitted maximal effect.

Chain of Lysosomal acid glucosylceramidase (Homo sapiens) (P04062 whole entry N409S): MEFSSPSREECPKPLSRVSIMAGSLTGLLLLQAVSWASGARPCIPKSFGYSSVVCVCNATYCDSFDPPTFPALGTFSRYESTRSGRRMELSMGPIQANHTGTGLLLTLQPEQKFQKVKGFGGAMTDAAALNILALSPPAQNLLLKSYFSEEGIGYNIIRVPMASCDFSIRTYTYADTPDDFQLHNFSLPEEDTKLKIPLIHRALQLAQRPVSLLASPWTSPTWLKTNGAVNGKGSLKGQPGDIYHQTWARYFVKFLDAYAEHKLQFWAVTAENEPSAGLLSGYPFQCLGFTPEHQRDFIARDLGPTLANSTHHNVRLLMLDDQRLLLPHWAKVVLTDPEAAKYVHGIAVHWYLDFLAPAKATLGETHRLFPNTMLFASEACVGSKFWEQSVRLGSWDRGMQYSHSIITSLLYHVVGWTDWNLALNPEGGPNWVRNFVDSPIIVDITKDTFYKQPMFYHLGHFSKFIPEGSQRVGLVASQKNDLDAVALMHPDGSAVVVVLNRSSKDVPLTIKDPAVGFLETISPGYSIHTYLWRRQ

Structure (SMILES) | Potency
Cc1nc2nc(-c3ccc(F)cc3)cn2nc1C | inactive
O=S(=O)(c1ccccc1F)N1CCN(c2nc(-c3cccs3)nc3ccccc23)CC1 | 1.63 µM (active)
O=S(=O)(c1ccc2c(Cl)cccc2c1)N1CCN(c2nc(-c3cccs3)nc3ccccc23)CC1 | 2.01 µM (active)
CCC(=O)OCCNc1nc(-c2ccccc2)nc2ccccc12 | 16 µM (active)
S=C(NCCCc1cnc[nH]1)NCCCN(Cc1ccccc1)c1ccc(Br)cn1 | 5.79 µM (active)
Cc1cc(C)cc(N(CC(=O)Nc2ccc(Br)cc2)S(=O)(=O)c2c(C)[nH]c(=O)[nH]c2=O)c1 | 2.06 µM (active)
Cc1cccc(NC(=O)Nc2cccc(C)n2)n1 | inactive
COC(=O)c1nc(N2CCN(S(=O)(=O)c3ccc(C)cc3)CC2)c2ccccc2n1 | 16.3 µM (active)
CC(C)S(=O)(=O)N1CCN(c2nc(-c3cccs3)nc3ccccc23)CC1 | 5.07 µM (active)
Cc1ccc(S(=O)(=O)N2CCN(c3nc(-c4ncco4)nc4ccccc34)CC2)cc1 | 9.02 µM (active)
O=S(=O)(c1ccc(Cl)cc1)N1CCN(c2nc(Nc3cc(Cl)ccc3O)nc3ccccc23)CC1 | 2.59 µM (active)
CCC1CN(S(=O)(=O)c2ccc3c(c2)NC(=O)CC(=O)N3)c2cc(Cl)ccc2O1 (stereo not given) | 2.91 µM (active)
O=S(=O)(c1ccc(OC(F)(F)F)cc1)N1CCN(c2nc(-c3cccs3)nc3ccccc23)CC1 | 2.91 µM (active)
S=C(NCCCc1cnc[nH]1)NCCCN(Cc1ccc(Cl)cc1)c1cc(-c2ccccc2)ccn1 | 5.66 µM (active)
S=C(NCCCc1cnc[nH]1)NCCCN(Cc1ccc(Cl)cc1)c1ccc(Br)cn1 | 1.16 µM (active)
Cc1ccc(S(=O)(=O)N2CCN(c3nc(-c4cccs4)nc4ccccc34)CC2)c(C)c1 | 0.291 µM (active)
Cc1ccc(S(=O)(=O)N2CCN(c3nc(-c4cnccn4)nc4ccccc34)CC2)cc1 | inactive
COc1cccc(S(=O)(=O)N2CCN(c3nc(-c4cccs4)nc4ccccc34)CC2)c1 | 0.819 µM (active)
O=S(=O)(c1ccccc1Cl)N1CCN(c2nc(-c3cccs3)nc3ccccc23)CC1 | 1.16 µM (active) and 259 nM (active)
CN(CCO)c1nc(-c2cccs2)nc2ccccc12 | inactive

Structure (SMILES) | Potency
O=S(=O)(c1ccccc1Br)N1CCN(c2nc(-c3cccs3)nc3ccccc23)CC1 | 1.3 µM (active)
COCCNC(=O)/C(C#N)=C/c1c(N2CCN(C)CC2)nc2c(C)cccn2c1=O | inactive
Clc1ccccc1-c1nccc(NCc2ccccc2)n1 | 8.91 µM (active)
Cc1ccc(S(=O)(=O)N2CCCN(c3nc(-c4cccs4)nc4ccccc34)CC2)cc1 | 5.66 µM (active)
O=S(=O)(c1cccc(C(F)(F)F)c1)N1CCN(c2nc(-c3cccs3)nc3cc(Cl)ccc23)CC1 | inactive
O=[N+]([O-])c1ccccc1S(=O)(=O)N1CCN(c2nc(-c3cccs3)nc3ccccc23)CC1 | 0.73 µM (active)
c1ccc2c(NCC3CCCO3)nc(N3CCOCC3)nc2c1 (stereo not given) | inactive
Cc1ccc(S(=O)(=O)N2CCN(c3ccnc(-c4cccs4)n3)CC2)cc1 | 9.19 µM (active)
Cc1ccc(S(=O)(=O)N2CCN(c3nc(-c4ccc(C)s4)nc4ccccc34)CC2)cc1 | 3.26 µM (active)
Cc1ccc(-c2nc(Nc3ccc(O)cc3)c3ccccc3n2)cc1 | 12.7 µM (active)
O=S(=O)(c1cccc(C(F)(F)F)c1)N1CCN(c2nc(-c3cccs3)nc3ccccc23)CC1 | 6.35 µM (active)
S=C(NCCCN(Cc1ccc(Cl)c(Cl)c1)c1ccc(Br)cn1)NCCc1cnc[nH]1 | 18.3 µM (active)
COc1ccc(S(=O)(=O)N2CCN(c3nc(-c4cccs4)nc4ccccc34)CC2)cc1OC | 1.16 µM (active)
O=[N+]([O-])c1cccc(S(=O)(=O)N2CCN(c3nc(-c4cccs4)nc4ccccc34)CC2)c1 | 2.53 µM (active)
CC1(C)CCc2cc(S(=O)(=O)N3CCN(c4nc(-c5cccs5)nc5ccccc45)CC3)ccc2O1 | 1.13 µM (active)
Cc1ccc(S(=O)(=O)N2CCN(c3nc(C(N)=O)nc4ccccc34)CC2)cc1 | 13 µM (active)
CCOc1ccccc1NC(=O)CN(c1ccc(C)cc1)S(=O)(=O)c1c(C)noc1C | inactive
Cc1cccc(S(=O)(=O)N2CCN(c3nc(-c4cccs4)nc4ccccc34)CC2)c1 | 2.01 µM (active)
CCOCCCNc1nc(-c2ccccc2)nc2ccccc12 | 10.1 µM (active)
Cc1cc2nn(-c3ccc(Cl)cc3)nc2cc1N | inactive
